The values that follow come from PubChem BioAssay (NCATS).

Inconclusive results are not listed. Calls of active or inactive are those of the source. Calls come from the whole dose curve; as a rule, active = well fitted curve in the direction sought with a large enough effect; inconclusive = small, poorly fitted or top-dose-only effect, or another doubt; inactive = no such curve, though single readings can be large; an effect the other way counts as inactive or inconclusive.

A short description of assay [1]: qHTS of pediatric cancer cell lines to identify multiple opportunities for drug repurposing: Primary screen for LAN-5 cells (AID 1347100). Note: potency is the fitted concentration of half-maximal effect. The procedure, abridged:
(§1)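 Cells (500-1,000/well) in growth media were settled 5 h at 37 degrees C, then given compounds for 48 h. Viability was read as CellTiter-Glo luminescence. Primary runs used MIPE at 11 points (0.78 nM-46 µM) and NPC at 8 points (0.59 nM-46 µM); follow-ups used 11 points.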
A general note: qHTS replaces the single test concentration by a dilution series.

Assay [2] in a line: qHTS of pediatric cancer cell lines to identify multiple opportunities for drug repurposing: Primary screen for BT-12 cells (AID 1347101). Note: nearly all actives have a fitted effect of over 25% in size. Note: potency is the fitted concentration of half-maximal effect. The method, boiled down: (§2)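 Cells (500-1,000/well) rested 5 h, then received compounds for 48 h; metabolically active cells were measured by CellTiter-Glo luminescence. Final concentrations spanned up to 46 µM (MIPE, 11-point) or 0.59 nM-46 µM (NPC, 8-point) in primary screens, 11-point in follow-ups.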

The nature of assay [3]: qHTS of pediatric cancer cell lines to identify multiple opportunities for drug repurposing: Primary screen for OHS-50 cells (AID 1347103). Note: nearly all actives have a fitted effect of over 40% in size. Note: potency is the fitted concentration of half-maximal effect. The method, boiled down:
as §2

Assay [4] can be described thus: qHTS of pediatric cancer cell lines to identify multiple opportunities for drug repurposing: Primary screen for control Hh wild type fibroblast cells (AID 1347106). Note: nearly all actives have a fitted effect of over 55% in size. Note: potency is the fitted concentration of half-maximal effect. The method, boiled down:
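Viability after 48 h compound treatment at 37C, 500-1,000 cells/well, read as ATP luminescence with CellTiter-Glo. Primary screens used 11-point (MIPE, 0.78 nM-46 µM) or 8-point (NPC, 0.59 nM-46 µM) final concentrations; follow-up screens used 11-point dilutions.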

A short description of assay [5]: qHTS of pediatric cancer cell lines to identify multiple opportunities for drug repurposing: Primary screen for Rh30 cells (AID 1347107). Note: series mostly up to about 46 µM; nearly all actives have a fitted effect of over 75% in size. The procedure, abridged:
as §1

Assay [6] in a line: qHTS of pediatric cancer cell lines to identify multiple opportunities for drug repurposing: Confirmatory screen for NB1643 cells (AID 1347109). Note: nearly all actives have a fitted effect of over 45% in size. The method, boiled down: as §1
A short description of assay [7]: qHTS of pediatric cancer cell lines to identify multiple opportunities for drug repurposing: Confirmatory screen for SK-N-MC cells (AID 1347111).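 Note: cells exposed to compound for 48 h before the readout; nearly all actives have a fitted effect of over 70% in size.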 Note: potency is the fitted concentration of half-maximal effect. The procedure, abridged:
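Metabolically active cells were quantified by ATP-dependent luminescence (CellTiter-Glo, 15 min at room temperature) following 48 h treatment. Cells had been plated at 500-1,000 per well and settled for 5 h beforehand.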

Assay [8] can be described thus: qHTS of pediatric cancer cell lines to identify multiple opportunities for drug repurposing: Confirmatory screen for BT-12 cells (AID 1347112). Note: nearly all actives have a fitted effect of over 55% in size. Note: potency is the fitted concentration of half-maximal effect. The method, boiled down: as §1
Assay [9] can be described thus: qHTS of pediatric cancer cell lines to identify multiple opportunities for drug repurposing: Confirmatory screen for LAN-5 cells (AID 1347113). Note: nearly all actives have a fitted effect of over 65% in size. The method, boiled down: as §1
A short description of assay [10]: qHTS of pediatric cancer cell lines to identify multiple opportunities for drug repurposing: Confirmatory screen for SJ-GBM2 cells (AID 1347116). Note: nearly all actives have a fitted effect of over 60% in size. The procedure, abridged: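 Viability measured as metabolically active cells via CellTiter-Glo luminescence following 48 hours of compound exposure, 11-point dilutions in confirmatory testing. 500-1,000 cells/well plated 5 hours before dosing; controls were DMSO and 2.3 µM bortezomib.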

Assay [11] can be described thus: qHTS of pediatric cancer cell lines to identify multiple opportunities for drug repurposing: Confirmatory screen for TC32 cells (AID 1347118).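 Note: cells exposed to compound for 48 h before the read; nearly all actives have a fitted effect of over 65% in size.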 Note: potency is the fitted concentration of half-maximal effect. The procedure, abridged:
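Luminescent CellTiter-Glo read-out of metabolically active TC32 cells after 48 h compound exposure. Primary: MIPE 11-point, 0.78 nM–46 µM; NPC 8-point, 0.59 nM–46 µM. Confirmatory: 11-point dilutions.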

Assay [12] in a line: qHTS of pediatric cancer cell lines to identify multiple opportunities for drug repurposing: Confirmatory screen for control Hh wild type fibroblast cells (AID 1347121). Note: nearly all actives have a fitted effect of over 70% in size. The procedure, abridged:
as §1

The nature of assay [13]: qHTS of pediatric cancer cell lines to identify multiple opportunities for drug repurposing: Confirmatory screen for U-2 OS cells (AID 1347122). Note: nearly all actives have a fitted effect of over 65% in size. The method, boiled down:
as §1

A short description of assay [14]: qHTS of pediatric cancer cell lines to identify multiple opportunities for drug repurposing: Primary screen for RD cells (AID 1347104). Note: nearly all actives have a fitted effect of over 55% in size. Note: potency is the fitted concentration of half-maximal effect. The method, boiled down:
(§3)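 Cells plated at 500-1,000/well in growth medium, compounds added after 5 h. MIPE tested at 11 points (from 0.78 nM), NPC at 8 points (from 0.59 nM). CellTiter-Glo luminescence after 48 h; concentration-response curves from primary screen.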

The nature of assay [15]: qHTS of pediatric cancer cell lines to identify multiple opportunities for drug repurposing: Confirmatory screen for A673 cells (AID 1347110).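 Note: potency is the fitted concentration of half-maximal effect; cells exposed to compound for 48 h before the viability read; nearly all actives have a fitted effect of over 65% in size.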 The method, boiled down: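 Forty-eight-hour viability assay. Follow-up compounds ran at 11-point dilutions; positive control bortezomib at 2.3 uM final, neutral control DMSO.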
The nature of assay [16]: qHTS of pediatric cancer cell lines to identify multiple opportunities for drug repurposing: Primary screen for Rh41 cells (AID 1347108). Note: nearly all actives have a fitted effect of over 70% in size. Note: potency is the fitted concentration of half-maximal effect. The method, boiled down:
as §3

The nature of assay [17]: qHTS of pediatric cancer cell lines to identify multiple opportunities for drug repurposing: Primary screen for MG 63 (6-TG R) cells (AID 1347105). Note: nearly all actives have a fitted effect of over 50% in size. Note: potency is the fitted concentration of half-maximal effect. The method, boiled down:
as §3

The nature of assay [18]: qHTS of pediatric cancer cell lines to identify multiple opportunities for drug repurposing: Confirmatory screen for BT-37 cells (AID 1347117). Note: nearly all actives have a fitted effect of over 55% in size. Note: potency is the fitted concentration of half-maximal effect. The procedure, abridged: as §1
Assay [19] in a line: qHTS of pediatric cancer cell lines to identify multiple opportunities for drug repurposing: Primary screen for Rh18 cells (AID 1347102). Note: nearly all actives have a fitted effect of over 65% in size. The procedure, abridged:
as §1

As to `CN[C@@H](C)C(=O)N[C@H]1CN(C(=O)CC(C)C)CC[C@H]2CC[C@@H](C(=O)NC(c3ccccc3)c3ccccc3)N2C1=O`, the Potency in assay [1] is 0.187 µM (active); in assay [2], 0.485 µM (active); in assay [3] it was 0.243 µM (active); in assay [7] it was 7.37 µM (active); in [11], 8.27 µM (active). In addition, the Potency result in [4], in assay [5], in [6], in assay [8], in assay [9] and in assay [10] was “inactive” throughout. Besides, the Potency entry in assay [12] and in assay [13] was “inactive” throughout.

As for `O=C(O)c1ccc(-c2cc3cccnc3c(-c3ccc4nonc4c3)n2)cc1`, the Potency is 20.9 µM (active) in [1]; 27.3 µM (active) in assay [2]; 27.3 µM (active) in [3]; 26.4 µM (active) in assay [14]; 0.928 µM (active) in assay [15]; 2.33 µM (active) in [7]. The Potency in assay [8] is 4.14 µM (active); in assay [11], 2.61 µM (active). Besides, the Potency result in assay [4] and in assay [5] was “inactive” in each case.

With `CCS(=O)(=O)N1CC(CC#N)(n2cc(-c3ncnc4[nH]ccc34)cn2)C1`, the Potency was 20.9 µM (active) in [1] and 18.7 µM (active) in assay [16]. The Potency result in [2] and in [4] was “inactive” in each case.

`CC(=NNC(=S)N1CCC1)c1ccccn1`: the Potency is 0.935 µM (active) in assay [1]; 0.0014 µM (active) in [2]; 0.003 µM (active) in assay [14]; 0.0235 µM (active) in assay [17]; 0.166 µM (active) in assay [4]; 23.3 µM (active) in assay [15]. Moreover, the Potency entry in assay [6], in [7], in assay [8], in [9], in [10] and in assay [18] was “inactive” each time. In addition, the Potency entry in [11] and in assay [12] was “inactive” throughout.

Take `COC(=O)C1=CO[C@@H](O)[C@@H]2C(CO)=CC[C@@H]12`: the Potency in [1] was 20.9 µM (active). Further, the Potency entry in assay [14], in assay [4], in [5] and in assay [16] was “inactive” each time.

As for `O=c1c(O)c(-c2ccc(O)cc2)oc2cc(O)cc(O)c12`, in assay [1], the Potency is 6.62 µM (active). For the same compound, the Potency entry in [17] and in assay [4] was “inactive” throughout.

On to `O=C(O)CCC1CCC(c2cc(F)ccc2F)(S(=O)(=O)c2ccc(Cl)cc2)CC1` (stereo not drawn), for which the Potency in assay [1] was 2.35 µM (active); in [14], 14.8 µM (active); in [17], 9.35 µM (active); in assay [16], 5.9 µM (active); in [7], 20.8 µM (active); in assay [8] it was 26.1 µM (active). Further, the results for the Potency in assay [18] and in assay [11] were 16.5 µM (active) and 20.8 µM (active), respectively. For the same compound, the Potency entry in assay [4], in [5], in assay [6], in assay [10] and in [12] was “inactive” each time.

Take `CC=CCC=CCCC(=O)[C@H]1O[C@@H]1C(N)=O`: the Potency result in assay [2], in assay [19], in assay [3], in assay [14], in [17] and in assay [4] was “inactive” in each case. Besides, the Potency result in assay [5] and in [16] was “inactive” in each case.

With `CC[C@@]1(O)C[C@H](O[C@H]2C[C@H](N(C)C)[C@H](O[C@H]3C[C@H](O)[C@H](O[C@H]4CCC(=O)[C@H](C)O4)[C@H](C)O3)[C@H](C)O2)c2c(cc3c(c2O)C(=O)c2c(O)cccc2C3=O)[C@@H]1C(=O)OC`, in assay [1], the Potency was 2.35 µM (active). Moreover, the Potency entry in assay [3], in [14], in assay [17], in assay [4] and in [5] was “inactive” each time.

Regarding `NC(=O)[C@@H](CCC(F)(F)F)N(Cc1ccc(-c2ncon2)cc1F)S(=O)(=O)c1ccc(Cl)cc1`, the Potency entry in assay [1], in assay [19] and in [4] was “inactive” in each case.

In the case of `O=C(Nc1cc(Cl)cc2c1[nH]c1cnccc12)c1cccnc1`, the Potency entry in assay [1], in [19] and in assay [16] was “inactive” each time.

For `CC(C)C[C@H](CC(=O)O)C(=O)N[C@@H](Cc1c[nH]c2ccccc12)C(=O)N[C@@H](C)c1ccccc1`, the Potency in assay [1] is 2.64 µM (active). Moreover, the Potency entry in [19], in assay [14], in [17], in [4] and in [5] was “inactive” throughout.

Consider `Cc1ccc(C(C)(O)c2nc3ccccc3s2)c(C)c1` (stereo not drawn), for which, in [1], the Potency is 3.72 µM (active). The Potency result in assay [19], in assay [14], in [4] and in assay [5] was “inactive” throughout.
